Data as given in PubChem BioAssay (EPA / NIEHS).
The source made the active and inactive calls. The calls were made as follows: active = hit-call score of the fitted dose curve at least 0.9, where 1 is the maximum; inactive = score below 0.9.

Tests used:
[1] = target: Bile acid receptor (Homo sapiens) (UniProt Q96RI1); experiment: ATG_IR1_CIS: Attagene CIS-FACTORIAL HepG2 Assay for human Nuclear Receptor Subfamily 1 Group H Member 4 (NR1H4), IR1 submotif (AID 2282946); conditions: IR1 reporter transcription, actives raise or lower the signal
Bile acid receptor (Homo sapiens), sequence (Q96RI1 whole entry, looked up): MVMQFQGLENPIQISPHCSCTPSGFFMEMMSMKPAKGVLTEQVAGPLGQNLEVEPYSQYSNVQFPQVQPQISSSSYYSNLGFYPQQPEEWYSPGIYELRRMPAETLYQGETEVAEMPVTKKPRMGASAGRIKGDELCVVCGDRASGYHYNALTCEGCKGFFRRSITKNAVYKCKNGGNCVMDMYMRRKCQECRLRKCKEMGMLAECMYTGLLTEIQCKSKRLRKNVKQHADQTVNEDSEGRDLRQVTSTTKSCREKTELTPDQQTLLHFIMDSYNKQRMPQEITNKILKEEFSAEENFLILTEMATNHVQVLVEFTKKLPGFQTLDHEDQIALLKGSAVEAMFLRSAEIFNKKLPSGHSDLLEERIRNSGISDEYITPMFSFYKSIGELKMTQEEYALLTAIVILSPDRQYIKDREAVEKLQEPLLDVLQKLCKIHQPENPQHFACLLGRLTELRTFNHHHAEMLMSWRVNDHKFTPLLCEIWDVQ
Summary of the method: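 Transient MRTU transfection, HepG2; 24 h dosing; RNA → RT-PCR → 6-FAM primer extension → HpaI digest → capillary electrophoresis fluorescence. Gain/loss of signal fitted relative to DMSO.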

[2] = ATG_ISRE_CIS: Attagene CIS-FACTORIAL HepG2 Assay for human Interferon Regulatory Factor 1 (IRF1) binding to an Interferon-Stimulated Response Element (ISRE) (AID 2282948); conditions: HepG2 ISRE cis-reporter (Attagene), mRNA transcription readout; actives raise or lower the signal
Summary of the method: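 Transiently transfected HepG2 cells carrying cis-element reporter units, dosed 24 hours. Reporter mRNA quantified by RT-PCR, fluorescent primer extension, HpaI digestion and capillary electrophoresis. Bidirectional fitting relative to DMSO.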

[3] = ATG_M_32_CIS: Attagene CIS-FACTORIAL HepG2 Assay for M32 Transcription Factor (Internal Marker) (AID 2282949); conditions: HepG2 Attagene cis-factorial M32 reporter, mRNA; actives raise or lower the signal;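 also: background control marker of the multiplexed CIS panel rather than a real target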
Summary of the method: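 Internal background marker read-out: RT-PCR/capillary electrophoresis fluorescence of reporter transcripts from transiently transfected HepG2 cells after 24 h chemical exposure. Activity fitted bidirectionally relative to DMSO negative control.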

[4] = ATG_M_06_CIS: Attagene CIS-FACTORIAL HepG2 Assay for M06 Transcription Factor (Internal Marker) (AID 2282950); conditions: HepG2 Attagene CIS-FACTORIAL M06 internal marker reporter; actives raise or lower the signal
Summary of the method: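 Steps: transfect HepG2 with multiplexed cis-element reporter constructs; dose chemical 24 h; extract RNA with DNase treatment; reverse-transcribe, PCR-amplify, 6-FAM label, HpaI digest; separate fragments by capillary electrophoresis. Activity fitted both directions versus DMSO.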

[5] = target: Hypoxia-inducible factor 1-alpha (Homo sapiens) (UniProt Q16665); experiment: ATG_HIF1a_CIS: Attagene CIS-FACTORIAL HepG2 Assay for human Hypoxia Inducible Factor 1 (HIF1A) (AID 2282951); conditions: HepG2 Attagene cis-factorial HIF1a reporter transcription; actives raise or lower the signal
Hypoxia-inducible factor 1-alpha (Homo sapiens), sequence (Q16665 whole entry, looked up): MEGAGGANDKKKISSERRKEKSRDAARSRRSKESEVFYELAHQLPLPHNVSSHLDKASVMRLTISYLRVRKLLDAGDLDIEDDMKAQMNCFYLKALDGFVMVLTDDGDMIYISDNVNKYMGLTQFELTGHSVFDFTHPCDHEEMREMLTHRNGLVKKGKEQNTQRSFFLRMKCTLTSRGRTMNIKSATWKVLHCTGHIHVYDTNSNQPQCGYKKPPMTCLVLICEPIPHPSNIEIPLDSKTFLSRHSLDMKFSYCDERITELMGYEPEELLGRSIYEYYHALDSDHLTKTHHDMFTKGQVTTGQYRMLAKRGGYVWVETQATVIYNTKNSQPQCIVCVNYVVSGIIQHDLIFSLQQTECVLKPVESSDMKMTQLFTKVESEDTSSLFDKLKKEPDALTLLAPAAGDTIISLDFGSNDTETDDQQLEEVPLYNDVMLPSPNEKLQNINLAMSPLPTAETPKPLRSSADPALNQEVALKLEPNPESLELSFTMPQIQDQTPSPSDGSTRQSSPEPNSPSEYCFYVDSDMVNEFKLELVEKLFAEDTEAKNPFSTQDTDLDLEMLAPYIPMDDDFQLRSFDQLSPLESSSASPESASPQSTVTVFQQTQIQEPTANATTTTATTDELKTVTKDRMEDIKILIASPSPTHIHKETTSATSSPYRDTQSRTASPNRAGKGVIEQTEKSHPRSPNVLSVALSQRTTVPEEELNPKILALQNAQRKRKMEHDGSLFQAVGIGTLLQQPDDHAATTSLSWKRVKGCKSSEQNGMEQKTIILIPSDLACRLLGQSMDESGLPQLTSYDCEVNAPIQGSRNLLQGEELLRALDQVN
Summary of the method: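 Measures endogenous transcription-factor activity through cis-regulated reporter mRNA in HepG2. Cells dosed 24 h; transcripts quantified by RT-PCR with 6-FAM-labelled products separated by capillary electrophoresis; DMSO serves as negative control.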

[6] = target: Hepatocyte nuclear factor 6 (Homo sapiens) (UniProt Q9UBC0); experiment: ATG_HNF6_CIS: Attagene CIS-FACTORIAL HepG2 Assay for human Hepatocyte Nuclear Factor 6 (HNF6) (AID 2282952); conditions: HepG2 Attagene cis-factorial HNF6 reporter transcription; actives raise or lower the signal
Hepatocyte nuclear factor 6 (Homo sapiens), sequence (Q9UBC0 whole entry, looked up): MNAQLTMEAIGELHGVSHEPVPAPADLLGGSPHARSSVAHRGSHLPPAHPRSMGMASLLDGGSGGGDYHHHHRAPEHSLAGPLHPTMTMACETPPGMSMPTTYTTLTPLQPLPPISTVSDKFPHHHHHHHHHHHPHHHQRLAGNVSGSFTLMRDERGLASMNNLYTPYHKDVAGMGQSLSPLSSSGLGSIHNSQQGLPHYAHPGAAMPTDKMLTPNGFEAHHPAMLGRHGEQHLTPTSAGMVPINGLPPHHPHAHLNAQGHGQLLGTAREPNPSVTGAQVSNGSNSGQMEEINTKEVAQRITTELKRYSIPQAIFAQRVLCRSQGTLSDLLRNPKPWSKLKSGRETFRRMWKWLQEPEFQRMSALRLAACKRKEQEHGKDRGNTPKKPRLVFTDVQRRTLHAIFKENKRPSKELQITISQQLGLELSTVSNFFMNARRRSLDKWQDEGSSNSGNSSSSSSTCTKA
Summary of the method: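 Multiplexed mRNA reporter assay in transfected HepG2; 24 h dosing; RT-PCR plus capillary electrophoresis fluorescence; DMSO-referenced bidirectional curve fitting.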

[7] = ATG_MRE_CIS: Attagene CIS-FACTORIAL HepG2 Assay for human Metal Responsive Element (MRE) (AID 2282954); conditions: HepG2 MRE cis-reporter transcription, Attagene multiplex; actives raise or lower the signal
Summary of the method: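 HepG2 cells transiently transfected with multiple cis-element reporter units measure endogenous MTF1-driven transcription. After 24 h compound exposure, reporter mRNA is quantified by RT-PCR with 6-FAM labelling, HpaI digestion and capillary electrophoresis; bidirectional fits versus DMSO.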

[8] = ATG_PBREM_CIS: Attagene CIS-FACTORIAL HepG2 Assay for human Phenobarbital-responsive Enhancer Module (PBREM) (AID 2282955); conditions: HepG2 PBREM cis-reporter, Attagene multiplexed transcription; actives raise or lower the signal
Summary of the method: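 Fluorescence of labelled reporter cDNA fragments, resolved by capillary electrophoresis, gives mRNA induction in transfected HepG2 cells treated for 24 h; DMSO serves as negative control and baseline.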

[9] = target: Heat shock factor protein 1 (Homo sapiens) (UniProt Q00613); experiment: ATG_HSE_CIS: Attagene CIS-FACTORIAL HepG2 Assay for human Heat Shock Transcription Factor 1 (HSE) (AID 2282953); conditions: HepG2 HSE cis-reporter, Attagene RNA transcription; actives raise or lower the signal
Heat shock factor protein 1 (Homo sapiens), sequence (Q00613 whole entry, looked up, the tested form may be a part): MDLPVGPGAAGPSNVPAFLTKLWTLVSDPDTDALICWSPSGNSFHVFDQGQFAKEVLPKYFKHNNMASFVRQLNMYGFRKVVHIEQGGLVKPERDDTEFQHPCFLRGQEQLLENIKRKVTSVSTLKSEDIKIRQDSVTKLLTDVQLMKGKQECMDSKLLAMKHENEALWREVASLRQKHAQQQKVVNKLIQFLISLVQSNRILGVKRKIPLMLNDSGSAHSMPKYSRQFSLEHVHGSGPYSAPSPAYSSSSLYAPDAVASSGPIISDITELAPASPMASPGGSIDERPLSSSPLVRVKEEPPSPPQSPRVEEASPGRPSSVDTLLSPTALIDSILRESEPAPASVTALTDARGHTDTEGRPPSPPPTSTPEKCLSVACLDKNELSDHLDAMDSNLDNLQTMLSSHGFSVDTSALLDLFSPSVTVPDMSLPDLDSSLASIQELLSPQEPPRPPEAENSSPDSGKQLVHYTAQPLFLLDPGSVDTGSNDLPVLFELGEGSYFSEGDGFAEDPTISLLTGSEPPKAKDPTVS
Summary of the method: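 Cells were transfected with cis-element-driven reporter constructs, dosed for 24 h, then total RNA was reverse-transcribed and reporter cDNA amplified, FAM-labelled and digested with HpaI. Fragments were resolved by capillary electrophoresis; gain or loss was fitted against DMSO.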

[10] = ATG_GRE_CIS: Attagene CIS-FACTORIAL HepG2 Assay for human Glucocorticoid Response Elements (GRE) (AID 2282947); conditions: HepG2 GRE cis-reporter, Attagene multiplex mRNA; actives raise or lower the signal
Summary of the method: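 HepG2 cells transiently transfected with multiple cis-promoter reporter units measure endogenous TF activity; 24 h compound exposure. Reporter mRNA quantified by RT-PCR, FAM labelling, HpaI digestion and capillary electrophoresis; bidirectional fit vs DMSO baseline.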

Row | Compound | outcome [1] | outcome [2] | outcome [3] | outcome [4] | outcome [5] | outcome [6] | outcome [7] | outcome [8] | AC50 [2] | AC50 [9] | AC50 [7] | outcome [10] | outcome [9] | AC50 [5]
1 | COc1ccc([C@@H]2CC(=O)c3c(O)cc(O[C@@H]4O[C@H](CO[C@@H]5O[C@@H](C)[C@H](O)[C@@H](O)[C@H]5O)[C@@H](O)[C@H](O)[C@H]4O)cc3O2)cc1OC | inactive | inactive | inactive | inactive | inactive | inactive | inactive | inactive |  |  |  |  |  | 
2 | CCC(Cc1ccccc1)(C(=O)c1ccc(N2CCOCC2)cc1)N(C)C (configuration not stated) | inactive |  | inactive | inactive |  | inactive |  |  | 27.2 µM (active) | 65.9 µM (active) | 52.7 µM (active) |  |  | 
3 | C=CCCCCCCCCC(=O)OCCCC | inactive | inactive | inactive | inactive | inactive | inactive | inactive | inactive |  |  |  |  |  | 
4 | Cc1cc(C)c(C)c(C)c1 | inactive | inactive | inactive |  | inactive | inactive | inactive | inactive |  |  |  |  |  | 
5 | c1c[nH]cn1 |  | inactive | inactive | inactive | inactive | inactive | inactive |  |  |  |  | inactive | inactive | 
6 | O=S(=O)(O)CC(O)CCl (configuration not stated) | inactive | inactive | inactive | inactive |  | inactive | inactive | inactive |  |  |  |  | inactive | 
7 | CC(C)COC(=O)C=Cc1ccccc1 | inactive | inactive | inactive | inactive | inactive | inactive | inactive | inactive |  |  |  |  | inactive | 
8 | CCCOCCOCCOCCO | inactive |  | inactive | inactive | inactive | inactive |  |  |  |  |  |  | inactive | 
9 | CC(=O)Oc1ccc(C)cc1 |  | inactive | inactive | inactive | inactive | inactive | inactive |  |  |  |  | inactive | inactive | 
10 | CCCc1ccc(OC)cc1 |  | inactive | inactive | inactive | inactive | inactive |  |  |  |  |  | inactive | inactive | 
11 | CC(C)=CCCC(C)C=O (configuration not stated) | inactive |  | inactive |  | inactive | inactive | inactive | inactive |  |  |  |  | inactive | 
12 | O=C(O)C(c1ccc(Cl)cc1)c1ccc(Cl)cc1 | inactive | inactive | inactive | inactive |  | inactive | inactive | inactive |  |  |  |  | inactive | 72.1 µM (active)
13 | COc1cc(C)ccc1C(C)C | inactive |  | inactive | inactive | inactive | inactive |  |  |  |  |  |  | inactive | 
14 | Cc1cc(=O)n(-c2ccccc2)n1C | inactive | inactive | inactive | inactive |  | inactive | inactive | inactive |  |  |  |  |  | 
15 | CCC(C)C=O (configuration not stated) | inactive | inactive | inactive | inactive | inactive | inactive | inactive | inactive |  |  |  |  | inactive | 
16 | Cc1cccc(N)n1 | inactive | inactive | inactive |  | inactive | inactive | inactive |  |  |  |  |  | inactive | 
17 | CCCCCCCCCCC=CC#N | inactive | inactive | inactive | inactive | inactive | inactive | inactive | inactive |  |  |  |  |  | 
18 | Cc1ccc([N+](=O)[O-])cc1S(=O)(=O)O |  | inactive | inactive | inactive | inactive | inactive | inactive |  |  |  |  | inactive | inactive | 
19 | CC(=O)Oc1ccc(C(C)=O)cc1 | inactive | inactive | inactive | inactive | inactive | inactive | inactive | inactive |  |  |  |  | inactive | 
20 | CCCCCCCCCCOS(=O)(=O)O | inactive | inactive | inactive | inactive |  | inactive | inactive | inactive |  |  |  |  | inactive | 
21 | CC(=O)OCC(C)OC(C)=O (configuration not stated) | inactive | inactive | inactive | inactive | inactive | inactive | inactive |  |  |  |  |  |  | 
22 | CC(C)c1ccc2cc(C(C)C)ccc2c1 |  | inactive | inactive | inactive | inactive | inactive | inactive |  |  |  |  | inactive | inactive | 
23 | CCCCC(CC)CCC(CC(C)C)OS(=O)(=O)O (configuration not stated) | inactive |  | inactive |  | inactive | inactive |  | inactive |  |  |  |  | inactive | 
24 | C=C[Si](C)(C)O[Si](C)(C)C=C |  | inactive | inactive | inactive | inactive | inactive | inactive |  |  |  |  | inactive | inactive | 
25 | C=CCOCC(O)CCl (configuration not stated) |  | inactive | inactive | inactive | inactive | inactive | inactive |  |  |  |  | inactive | inactive | 
26 | CCCNC(=O)NS(=O)(=O)c1ccc(Cl)cc1 |  | inactive | inactive | inactive | inactive | inactive | inactive |  |  |  |  | inactive | inactive | 
27 | O=C1CCCCCN1SSN1CCCCCC1=O | inactive |  | inactive | inactive | inactive | inactive |  | inactive | 167 µM (active) |  | 165 µM (active) |  |  | 
28 | O=c1n(CCO)c(=O)n(CCO)c(=O)n1CCO | inactive | inactive | inactive | inactive | inactive | inactive | inactive | inactive |  |  |  |  | inactive | 
29 | CCN(CCO)c1cccc(C)c1 | inactive |  | inactive | inactive | inactive | inactive | inactive | inactive |  |  |  |  | inactive | 
30 | O=C(O)Cc1c(Cl)ccc(Cl)c1Cl | inactive |  | inactive | inactive | inactive | inactive | inactive | inactive |  |  |  |  | inactive | 
